Measured values taken from PubChem BioAssay.
Activity calls are given as the source filed them.

test: optical density shifts of acrAB sulA E. coli – strain DRC41, OD650, 48 h, E. coli filamentation inducer project, primary screen (AID 1152); conditions: higher = more signal, called active from +8 up or from −8 down;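 also: E. coli MC1000 strain DRC41 lacking acrAB efflux pump and sulA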

z-score, inactive:
CCOC(=O)C1=CC[C@@H](c2ccc(OC)cc2)N(S(=O)(=O)c2ccc(C)cc2)[C@H]1c1ccc(C)cc1 -1.22, CCOC(=O)C[C@H]1[C@H](OC(=O)Cc2ccc3c(c2)OCO3)[C@@H](NC(=O)c2ccc3ccccc3n2)c2cc(OCCCO)ccc2N1C(=O)Cc1ccc(OC)cc1 2.14, CC(C)(C)N1CC=CC23O[C@@H]4C=CCOC(=O)[C@@H]4[C@H]2C(=O)N(CCO)[C@@H]3C1=O (stereo not given in full) -0.476, CCOC(=O)C1=CC[C@@H](c2ccc(OC)cc2)N(S(=O)(=O)c2ccc(C)cc2)[C@H]1CC 0.938, COc1ccc(NN2C(C(O)c3ccc(I)cc3)C=CC3C(=O)N(C4CCCCC4)C(=O)C32)cc1 (stereo not given) -0.111, C=CCOC(=O)[C@H]1[C@@H]2C(=O)O[C@@H](c3ccccc3)[C@@H](c3ccccc3)N2[C@@H](c2ccc(OCCOC(=O)[C@@H]3C[C@@H]4C(=O)N[C@@H](CCCC[N+](C)(C)C)C(=O)N4[C@@H]3c3ccc(O)cc3)cc2)[C@]12C(=O)Nc1ccc(I)cc12 -1.78, Cc1ccc(S[C@]2(C(=O)NCc3ccccc3)CC(=O)N(Cc3ccccc3C(F)(F)F)[C@@H]2c2ccc(CO)cc2)cc1 0.995, CC(C)=CCCC(C)=CC(O)C1C=CC2C(=O)NC(=O)C2N1Nc1ccccn1 (stereo not given) -0.255, O=C1O[C@H](c2ccccc2)[C@H](c2ccccc2)N2[C@H]1[C@@H](C(=O)O)[C@]1(C(=O)Nc3ccc(C#CCCO)cc31)[C@H]2c1ccc(OCCO)cc1 0.761, C=CCN1C(=O)[C@@]2(O[C@@H](CCn3cc([C@H](O)c4ccccc4)nn3)[C@H]([Si](C)(C)c3ccc(OC)cc3)[C@H]2C)c2cc(N3C(=O)c4cccc5cccc3c45)ccc21 -0.851, NC(=O)NCC#Cc1ccc2c(c1)[C@]1(C(=O)N2)[C@H](c2ccc(OCCO)cc2)N2[C@H](c3ccccc3)[C@H](c3ccccc3)OC(=O)[C@H]2[C@@H]1C(=O)O 0.53, CO[C@H]1O[C@H](CO)[C@@H](OC(=O)Nc2ccc3c(c2)OCO3)[C@H](OC(=O)Nc2ccccc2-c2ccccc2)[C@H]1OC(=O)Nc1ccccc1-c1ccccc1 -0.133, CC1CC/C=C\[C@H]2OC34C=CCN(c5ccc6ccccc6c5)C(=O)[C@H]3N(C(C)CO)C(=O)[C@@H]4C2C(=O)O1 (stereo not given in full) -0.114, COC(=O)[C@@]1(Cc2ccc(OC)cc2)[C@H]2c3cc(C(=O)N4CCCC4)n(Cc4ccc(C(F)(F)F)nc4)c3C[C@H]2CN1C(=O)c1ccccc1 -2.07, Cc1ccc(C(C)CC(O)C2C=CC3C(=O)N(C)C(=O)C3N2Nc2ccccc2)o1 (stereo not given) -2.23, C=CC[C@@]1(C(=O)N(C)C)N=C(c2ccc(OCCCO)cc2)O[C@@H]1c1ccccc1CN=[N+]=[N-] 1.34, COC(=O)[C@@]1(Cc2ccccc2)[C@H]2c3cc(C(=O)N4CCCC4)n(Cc4ccc(OC)c(OC)c4)c3C[C@H]2CN1C(=O)c1ccccc1 -1.08, N#Cc1ccc(NN2C(C(O)C3CC=CCC3)C=CC3C(=O)N(c4ccccc4)C(=O)C32)cc1 (stereo not given) -0.411, C=C(C)[C@@H]1CC=C(C(O)C2C=CC3C(=O)N(c4ccccc4)C(=O)C3N2Nc2ccc([N+](=O)[O-])cc2)CC1 (stereo not given in full) -1.58, COc1ccc([Si](C)(C)[C@H]2[C@H](CCO)O[C@@]3(C(=O)N(Cc4cccc(N(C=O)c5ccccc5)c4)c4ccccc43)[C@@H]2C)cc1 2.15, CCCCC(O)C1C=CC2C(=O)N(c3ccccc3)C(=O)C2N1Nc1ccc([N+](=O)[O-])cc1 (stereo not given) 0.372, COc1ccc([Si](C)(C)[C@@H]2[C@@H](CC(=O)N3CCC[C@H]3CO)O[C@]3(C(=O)N(Cc4ccc(N5CCOC5=O)cc4)c4ccccc43)[C@H]2C)cc1 1.3, CC(C)NC(=O)[C@@H]1c2ccccc2C(=O)N(Cc2ccccc2C(F)(F)F)[C@H]1c1ccc(CO)cc1 0.0029, CCCCCC1=C2CNC(Cc3ccccc3)(C(=O)OC)C=C2C(C)C1=O (stereo not given) -1.76, CN(C)c1ccc(C(O)C2C=CC3C(=O)N(Cc4ccccc4)C(=O)C3N2n2cnnc2)cc1 (stereo not given) 1.3
